USP10 block: inhibitors of human USP10 deubiquitinase; 47,000 compounds, 1.1% hits; inhibition, % at 20 µM; purified USP10, Ub-rhodamine fluorescence, 60 min; AID 1645856
USP30 block: blocks human USP30 ubiquitin-rhodamine cleavage | Q70CQ3 | purified USP30, Ub-rhodamine cleavage fluorescence | inhibition, % at 25 µM | 47,000 compounds, 5.3% hits | AID 1645860
Target sequence (Q70CQ3 whole entry, looked up): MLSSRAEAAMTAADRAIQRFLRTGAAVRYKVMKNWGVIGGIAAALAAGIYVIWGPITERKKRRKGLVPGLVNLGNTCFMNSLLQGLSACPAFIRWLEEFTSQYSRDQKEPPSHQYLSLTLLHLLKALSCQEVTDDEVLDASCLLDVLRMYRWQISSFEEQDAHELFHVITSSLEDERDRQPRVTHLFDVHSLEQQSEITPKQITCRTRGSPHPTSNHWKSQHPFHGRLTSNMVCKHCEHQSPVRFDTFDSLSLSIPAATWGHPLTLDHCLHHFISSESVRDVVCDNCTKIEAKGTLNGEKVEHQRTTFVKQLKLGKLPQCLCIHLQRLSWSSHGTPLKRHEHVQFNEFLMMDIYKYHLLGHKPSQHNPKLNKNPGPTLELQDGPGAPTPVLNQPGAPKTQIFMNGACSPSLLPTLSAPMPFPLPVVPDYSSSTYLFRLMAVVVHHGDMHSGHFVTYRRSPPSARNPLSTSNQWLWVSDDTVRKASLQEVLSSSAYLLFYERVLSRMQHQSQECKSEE
USP28 block: inhibitors of human USP28 deubiquitinase. inhibition, % at 25 µM. 47,000 compounds, 3% hits. purified USP28, Ub-rhodamine cleavage fluorescence, 30 min. Q96RU2
USP8 inh: human USP8 deubiquitinase inhibition | inhibition, % at 20 µM | 47,000 compounds, 4.2% hits | purified USP8, Ub-rhodamine cleavage fluorescence, 30 min | P40818 | AID 1645853
USP17 block: human USP17-like deubiquitinase inhibition. purified USP17, Ub-rhodamine cleavage fluorescence, 3 h. inhibition, % at 50 µM. 47,000 compounds, 6.5% hits. AID 1645855
Active calls of the source: *. Sampled rows, rich in hits. Any-hit rate of the full collection: about 13%. Rule as the data show it: active = inhibition above about 30%; inactive = the rest.

Screening Cc1ccc(-c2nc3c(c(SCC(=O)NCc4ccco4)n2)COC(C)(C)C3)cc1 returned USP10 block 1, USP30 block 20, USP28 block 18, USP8 inh 23 and USP17 block 41*.
`O=C(N[C@H]1[C@H](O)[C@H](O)C[C@@H]1C1CCCCC1)C1CC1` gave USP10 block 1, USP30 block 49*, USP28 block 16, USP8 inh 1 and USP17 block 21.
CC(Sc1nnc2ccccn12)C(=O)Nc1cccc([N+](=O)[O-])c1 (stereo not drawn) was read as USP10 block 2, USP8 inh 0 and USP17 block -4.
Screening Cc1ccc(CNC(=O)c2ccc3nn(CC(=O)Nc4ccccc4F)c(=O)n3c2)cc1 returned USP10 block 23, USP30 block -56, USP28 block -15, USP8 inh 67* and USP17 block 6.
Screening O=C(c1ccc2n[nH]nc2c1)N1CCCC(c2ccc3cn[nH]c3n2)C1 (stereo not drawn) returned USP10 block 0, USP30 block 18, USP28 block 2, USP8 inh 3 and USP17 block 2.
`Cc1cnc(C2COCCN2C(=O)c2ccc3c(c2)OCO3)[nH]1` (stereo not drawn) gave USP10 block 3, USP30 block 16, USP28 block 4, USP8 inh 15 and USP17 block 18.
For COc1c2c(cc3c1C(C(=O)Nc1ccc(C)c(C)c1)N(C)CC3)OCO2 (stereo not drawn) the results were USP10 block -1, USP30 block -8, USP28 block -8, USP8 inh -24 and USP17 block -12.
C/C=C\C(=O)O[C@@H]1[C@@H](O)[C@H]2O[C@@H]3C=C(C)[C@@H](O)C[C@]3(C)[C@]1(C)C21CO1 (stereo partly drawn) was read as USP10 block 0, USP30 block 21, USP28 block 0, USP8 inh 3 and USP17 block 8.
For Cc1cc(C)n2nc(CN(C(=O)COc3ccccc3)c3ccccc3)nc2n1 the results were USP10 block -2, USP8 inh -7 and USP17 block -9.
COc1ccc(C(=O)Nc2ccc3c(c2)nc(CCn2ccnc2C)n3C)cc1 was read as USP10 block 0, USP30 block 0, USP28 block 24, USP8 inh -5 and USP17 block 5.
Screening CCN1CCN(c2ccc(NC(=O)c3ccc4c(c3)OCO4)cn2)C1=O returned USP10 block -1, USP30 block 16, USP28 block 8, USP8 inh -12 and USP17 block 1.
CCCC(=O)NCCOc1ccc2nnc(-c3ccccc3)n2n1 was read as USP10 block -4, USP30 block -10, USP28 block 0, USP8 inh -33 and USP17 block -2.
Screening O=C(Cn1nc2ccc(C(=O)NCc3ccccc3)cn2c1=O)Nc1ccc2c(c1)OCO2 returned USP10 block 12, USP30 block -22, USP28 block 8, USP8 inh 1 and USP17 block 52*.
For CC(NC(=O)c1ccccc1)c1nc(-c2ccc(S(=O)(=O)N3CCCC3)cc2)no1 (stereo not drawn) the results were USP10 block 13, USP30 block 17, USP28 block 16, USP8 inh 12 and USP17 block 43*.
For Clc1cccc(-c2noc3ncnc(NCc4ccco4)c23)c1 the results were USP10 block 4, USP30 block 37*, USP28 block 24, USP8 inh 18 and USP17 block 18.
Screening CCOC(=O)c1cc2c(ccn2C)n1Cc1ccc2ccccc2n1 returned USP10 block -7, USP30 block -156, USP28 block -1, USP8 inh 57* and USP17 block 2.
For COc1ccc(-c2ccc(CC3CN(C(=O)c4cccc(OC)c4)CCNC3=O)cc2)cc1 (stereo not drawn) the results were USP10 block -1, USP30 block 4, USP28 block 5, USP8 inh 17 and USP17 block 12.
For COc1ccccc1C1CCNc2ccccc2N1 (stereo not drawn) the results were USP10 block -2, USP30 block -49, USP28 block -16, USP8 inh -11 and USP17 block 0.
Cc1cc(NC(=O)CN2[C@H](Cc3ccccc3)C[C@]3(C)NC(=O)CCC[C@H]23)nn1C was read as USP10 block -6, USP30 block 5, USP28 block 1, USP8 inh 1 and USP17 block 4.
For CN1CCN(C(=O)c2c3c(NCC4CC4)ncnc3n3ccccc23)CC1 the results were USP10 block -13, USP30 block -389, USP28 block -83, USP8 inh -22 and USP17 block -81.
`COc1ccc(CN(C)c2nc3cc(C)nn3c3ccccc23)cc1` gave USP10 block 3, USP30 block -9, USP28 block -5, USP8 inh 8 and USP17 block -43.
Screening O=C(CCc1ccco1)NC1CCc2ccccc21 (stereo not drawn) returned USP10 block -7, USP30 block -92, USP28 block -14, USP8 inh -18 and USP17 block -1.
For O=C(c1ccco1)N1CCC(Oc2cc(N3CCCC3)ncn2)C1 (stereo not drawn) the results were USP10 block 1, USP30 block 9, USP28 block -12, USP8 inh -2 and USP17 block -5.
`COc1cccc(CC(=O)Nc2cccc(S(=O)(=O)N3CCOCC3)c2)c1` gave USP10 block 0, USP30 block -10, USP28 block -3, USP8 inh 0 and USP17 block 3.
Screening COc1ccccc1NC(=O)NCCc1cn(C)c2ncccc12 returned USP10 block -1, USP30 block 0, USP28 block 37*, USP8 inh 13 and USP17 block -2.
For O=C(CSc1nnc(CNC(=O)c2cccs2)o1)c1ccccc1 the results were USP10 block 2, USP30 block 16, USP28 block 25, USP8 inh 0 and USP17 block -2.
`CCOC(=O)c1cc2c(ccn2C)n1Cc1cccc2ccccc12` gave USP10 block -7, USP30 block -50, USP28 block 21, USP8 inh 87* and USP17 block 54*.
`CC(C)CNc1ncnc2c1sc1nc(-c3ccccc3)c3c(c12)CCC3` gave USP10 block 0, USP30 block 17, USP28 block 8 and USP8 inh 39*.
For COc1cccc(Cn2c(=O)c(C#N)c3n(c2=O)CCC3)c1 the results were USP10 block -11, USP30 block -82, USP28 block -4, USP8 inh 6 and USP17 block -17.
`O=C(c1ccc(Cl)cc1)N(c1ccccn1)C1CCCCC1` gave USP10 block 71*, USP30 block 81*, USP28 block 48*, USP8 inh 54* and USP17 block 87*.
